Experimental data published in PubChem BioAssay AID623911 (Vanderbilt High Throughput Screening Facility, 2012).
About 770 (37%) of roughly 2,100 compounds were called active. Some of the results follow. Unmarked numbers belong to inactive results.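 The calls were made as follows: active = by-eye trace score of 1 for enhancers or -1 for inhibitors, so actives lie on both sides (some results past the limit were not filed as active); inactive = score 0, or 3 fluorescent, or 4 baseline rise.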

biological target: G protein-activated inward rectifier potassium channel 2 (Homo sapiens) + G protein-activated inward rectifier potassium channel 1 (Homo sapiens) (UniProt P48051+P48549); assay: GIRK1/2 thallium flux modulators, retest, confirmation, cell-based, HEK293 rmGlu8/hGIRK1/2, FluoZin-2 (AID 623911); settings: HEK293 rmGlu8/hGIRK1/2, thallium flux FluoZin-2; actives lie on both sides; glutamate co-added at its EC20 level
Sequence (P48051 whole entry, looked up): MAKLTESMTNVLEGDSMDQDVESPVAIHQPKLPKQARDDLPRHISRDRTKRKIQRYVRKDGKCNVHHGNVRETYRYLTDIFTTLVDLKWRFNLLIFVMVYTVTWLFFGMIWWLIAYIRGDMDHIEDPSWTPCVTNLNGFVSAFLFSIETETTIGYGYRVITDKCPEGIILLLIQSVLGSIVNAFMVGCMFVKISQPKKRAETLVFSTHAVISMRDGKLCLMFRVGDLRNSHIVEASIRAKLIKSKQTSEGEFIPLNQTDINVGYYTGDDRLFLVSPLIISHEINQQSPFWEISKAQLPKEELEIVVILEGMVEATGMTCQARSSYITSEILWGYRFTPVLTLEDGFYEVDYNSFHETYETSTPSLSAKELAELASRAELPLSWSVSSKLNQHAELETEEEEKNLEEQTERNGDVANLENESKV
Sequence (P48549 whole entry, looked up): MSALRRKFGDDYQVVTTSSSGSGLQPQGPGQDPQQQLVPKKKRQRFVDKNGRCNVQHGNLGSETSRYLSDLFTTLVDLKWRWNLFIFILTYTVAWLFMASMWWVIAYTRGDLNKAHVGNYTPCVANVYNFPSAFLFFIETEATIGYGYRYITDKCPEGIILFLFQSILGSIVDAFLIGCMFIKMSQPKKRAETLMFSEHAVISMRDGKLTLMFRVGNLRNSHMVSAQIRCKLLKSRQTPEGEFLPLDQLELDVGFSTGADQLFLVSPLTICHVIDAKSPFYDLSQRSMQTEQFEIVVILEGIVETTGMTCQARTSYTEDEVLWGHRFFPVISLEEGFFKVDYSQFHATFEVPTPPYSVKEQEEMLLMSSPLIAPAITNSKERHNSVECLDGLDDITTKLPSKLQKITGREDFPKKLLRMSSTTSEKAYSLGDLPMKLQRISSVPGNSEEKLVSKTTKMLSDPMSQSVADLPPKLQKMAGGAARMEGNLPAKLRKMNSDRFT

Structure (SMILES) | manual score
CCn1c(O)c(N=NC(=O)CNc2cccc(C)c2)c2ccccc21 | 0
C=CCNCc1cccn1-c1sc2c(c1C#N)CCCC2 | -1 (active)
Cc1ccc(NCC(=O)Nc2cccc(S(=O)(=O)N(C)C)c2)c(Cl)c1 | 0
CC(C)C(=O)Nc1cccc(NC(=O)c2cc3ccccc3o2)c1 | 0
CN(C)/C=C/C(=O)/C=C/c1cn(-c2ncc(C(F)(F)F)cc2Cl)c2ccccc12 | 0
COc1ccc(/C=C/c2nc3sc4c(c3c(=O)o2)CCC4)cc1 | 3
COC(=O)c1cc(=O)n(CCc2ccc(OC)cc2)c(=Nc2ccc(F)c(Cl)c2)s1 | 0
CCOC(=O)/C(=C/C=C1\Sc2ccccc2N1CC)C(C)=O | 3
CCOc1ccccc1NC(=O)CSc1nnc(-c2ccco2)n1Cc1ccco1 | 0
Cc1ccnc(NC(=S)NC(=O)c2cccs2)c1 | 1 (active)
CCC/C(=N/NC(=O)c1cccc(Cl)c1)c1ccccc1 | 0
O=[n+]1c2c(n([O-])c3cc(F)c(N4CCCC4)cc31)CCC2 | 3
CCCSc1nc(C)nc2c1c(=O)n(C)c(=O)n2C | 0
CC(=O)Oc1ccc(N(C(C)=O)S(=O)(=O)c2cccs2)c2ccccc12 | 0
CCC(C)c1ccc(NC(=S)Nc2ccc(OC)c(OC)c2)cc1 (stereo not drawn) | 1 (active)
CC(C)CC(=O)Nc1ccccc1-c1nnn(CC(=O)N2CCc3ccccc3C2)n1 | 0
COc1ccc(/C=N/NC(=O)c2nc(-c3ccccc3)cc(-c3ccccc3)n2)cc1 | 0
O=C(O)c1ccccc1C(=O)Nc1ccc(-c2csc(-c3ccccc3)n2)cc1 | 0
Cn1ncc2cc(NC(=S)NC(=O)c3ccccc3)ccc21 | 0
Cc1ccc(NC(=O)Cc2ccccc2Cl)cc1S(=O)(=O)N(C)C | 1 (active)
COC(=O)c1sccc1NC(=O)CSc1ccccc1NS(=O)(=O)c1cc(Cl)ccc1Cl | 0
CCOC(=O)c1ccccc1NC(=O)CSc1nnc(Cc2cccn2C)n1-c1ccc(C)cc1 | -1 (active)
CN(CCNC(=O)c1cc2c(=O)n(C)c3ccccc3c2n1C)Cc1ccccc1 | -1 (active)

Structure (SMILES) | manual score
Cc1ccccc1C(=O)Nc1nc(=S)ss1 | 0
CC(=O)c1cccc(NC(=S)NC(=O)c2cccc(Cl)c2)c1 | 1 (active)
COc1ccccc1N1CCN(Cc2cc(Br)c(O)c3ncccc23)CC1 | 0.5
Clc1ccccc1-c1nnc2sc(CCc3ccccc3)nn12 | 0
CCC(C)(C)n1nnnc1C(c1ccccn1)N1CCCCC1 (stereo not drawn) | 0
CCOC(=O)C1=C(C)Nc2nnnn2C1c1ccccc1Cl (stereo not drawn) | -1 (active)
O=C(Nc1nncs1)c1ccccc1NS(=O)(=O)c1cccs1 | 0
COc1ccc(C)cc1NC(=O)Nc1ccccc1 | 1 (active)
O=C(Nc1ccc(F)c(F)c1)NC1CCCCC1 | 1 (active)
O=C(NC(=S)NCC1COc2ccccc2O1)c1ccccc1 (stereo not drawn) | 0
C#CCSc1nnc(-c2cccc3ccccc23)o1 | 0
COC(=O)c1ccc(CSc2ccc3nnc(-c4ccccc4)n3n2)o1 | -1 (active)
CCCCNC(=S)NC(=O)c1ccccc1Br | 0.5
CC1=C(C(=O)OCC2CCCO2)C(c2ccc(C)o2)C2=C(CC(c3ccc(F)cc3)CC2=O)N1 (stereo not drawn) | -1 (active)
CCOC(=O)CN(C(=O)CSc1nnc(Cc2ccccc2)n1-c1ccc(C)cc1)c1ccccc1 | -1 (active)
Cc1ccc(NC(=O)CSC(N)=O)cc1Cl | 1 (active)
CCN(CC)C(=S)SCC(=O)Nc1nc(=O)c2ccccc2s1 | 0
Cc1ccc(-c2cn(-c3ccccc3)c(SCC(=O)NC3CCS(=O)(=O)C3)n2)cc1C (stereo not drawn) | 0
N=c1c(C(=O)NCc2ccco2)cc2c(=O)n3ccccc3nc2n1CCc1ccccc1 | -1 (active)
Clc1ccc(CSc2ncn(-c3ccccc3)n2)cc1 | 0
Cc1cccc(NC(=O)CN(c2ccc(C(C)C)cc2)S(=O)(=O)c2c(C)nn(C)c2C)n1 | -0.5
COc1ccccc1CNC(=O)c1c(N)n(CCCN2CCOCC2)c2nc3ccccc3nc12 | 0
CC1(C)CC(c2nc(-c3ccc(Br)cc3)cs2)CCS1 (stereo not drawn) | 0

Structure (SMILES) | manual score
CCCCOC(=O)c1ccc(NC(=S)NC(=O)c2c(Cl)cnn2C)cc1 | 0
O=C(NNC(=O)c1cccnc1SCc1cccc([N+](=O)[O-])c1)c1cccnc1 | 0
CCOc1ccc(-n2c(SC(C)C(=O)OC)nc3c(c2=O)SCC3)cc1 (stereo not drawn) | -1 (active)
CC(/C=C\c1cccnc1)=C/C(=O)O | 0
O=C(Nc1nnc(-c2cccs2)o1)c1cccc(F)c1 | 1 (active)
O=C(CCc1ccccc1)NNC(=S)NC(=O)c1ccc(Cl)cc1 | 1 (active)
Cc1ccc(NC(=S)NNc2ncc(C(F)(F)F)cc2Cl)c(C)c1 | 0
COc1ccccc1/C=C/C(=O)NC(=S)N(C)C1CCCCC1 | 1 (active)
Cc1ccccc1C(=O)NNC(=S)NC(=O)c1ccc(Cl)cc1Cl | 1 (active)
COc1ccc(-c2nnc(NC(=O)c3ccc(F)cc3)o2)cc1 | 1 (active)
N/C(=N/O)c1nc(N2CCCC2)nc(N(c2ccccc2)c2ccccc2)n1 | -1 (active)
Cc1ccccc1/C=c1\s/c(=C\C(=O)C(C)(C)C)[nH]c1=O | 0
O=C(C1CCN(S(=O)(=O)c2cccc3cccnc23)CC1)N1CC=C(c2ccccc2)CC1 | -1 (active)
O=C(c1cccc(F)c1)N1CCN(C(=O)c2cc(-c3ccc(Cl)cc3Cl)on2)CC1 | 0
O=C(O)c1cccc(Nc2nc(N3CCOCC3)nc(N3CCOCC3)n2)c1 | 0
CCN(CC)c1cnn(C/C(=N\OC)c2ccc(Cl)cc2)c(=O)c1Br | -1 (active)
Cc1ccc(OCC(=O)NC(=S)Nc2cccc(C)n2)cc1 | 0
CCC(C)NC(=O)c1ccccc1NC(=O)Nc1ccccc1 (stereo not drawn) | 0
CC(Sc1nc2ccccc2c(=O)[nH]1)C(=O)O (stereo not drawn) | 0
Cc1ccc(-c2cc(-c3ccccc3)[nH]c(=S)c2C#N)cc1 | 1 (active)
Cc1cccc(-n2c(O)c(/C=N/NC(=O)c3ccccc3Cl)c3ccccc3c2=O)n1 | 0
CC1CCCCN1CCCn1c(=S)[nH]c2ccccc2c1=O (stereo not drawn) | 0
